Reference: PubChem BioAssay (Tox21)
Where “and” joins values, the source holds several entries; their conditions need not be identical. Equal entries are not always repeated. Records with an inconclusive call do not appear. Calls of active or inactive are those of the source. Calls follow the shape of the dose curve; as a rule, active = well fitted curve in the direction sought with a large enough effect in the repeat runs; inconclusive = weak or mixed curves; inactive = no such curve, though single readings can be large; an effect the other way counts as inactive or inconclusive.

Assay: qHTS assay to identify small molecule agonists of the retinoic acid receptor (RAR) signaling pathway (AID 1159553)
Settings: C3RL4 RARE luciferase reporter, agonist, 6 h; series mostly up to 73.3 µM
How it was run: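 C3RL4 RARE-luciferase cells were seeded at 1,000/well and grown overnight at 37 C, then exposed to compounds for 6 hr at 37 C, 5% CO2. Luciferase reagent was added and luminescence was read after 30 min at room temperature.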
Potency is read from the fitted curve at half-maximal effect.

| SMILES | Potency |
| --- | --- |
| CC(C)CC(C)Nc1ccc(Nc2ccccc2)cc1 (configuration not stated) | inactive |
| CCCOCC(=Nc1ccc(Cl)cc1C(F)(F)F)n1ccnc1 | inactive |
| O=C(CCCN1CCC2(CC1)C(=O)NCN2c1ccccc1)c1ccc(F)cc1 | inactive |
| Cc1cc(SCc2sc(-c3ccc(C(F)(F)F)c(F)c3)nc2C)ccc1OCC(=O)O | inactive |
| CCCCCCCCCCCCCCC(Br)C(=O)O (configuration not stated) | inactive |
| c1ccc(Nc2ccc3ccccc3c2)cc1 | 3.05 µM (active) and 8.63 µM (active) |
| COc1cccc(C(=O)CCN[C@@H](C)[C@H](O)c2ccccc2)c1 | inactive |

Assay: qHTS assay to identify small molecule antagonists of the estrogen related receptor (ERR) signaling pathway from Tox21 library - cell viability counter screen (AID 1224834); also: nearly all actives have a fitted effect of over 30% in size
Settings: ERR reporter cells viability, CellTiter-Fluor, 17.5 h; series mostly up to 92.4 µM
How it was run: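 ERR reporter cells, 2,000 per well, rested 6 h, then exposed to compound in DMSO for 17.5 hours at 37 C. Viability read as fluorescence after 30 min with CellTiter-Fluor.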

| SMILES | Potency |
| --- | --- |
| CC1(c2ccc(Oc3ccccc3)cc2)OC(=O)N(Nc2ccccc2)C1=O (configuration not stated) | 27.5 µM (active) |
| CCCCCCCCCCCCCCCC[N+](C)(C)C | 23.5 µM (active) and 61.1 µM (active) and 18.8 µM (active) |
| CC(C)CC(C)Nc1ccc(Nc2ccccc2)cc1 (configuration not stated) | 60.1 µM (active) |
| c1ccc2c(c1)OCC(C1=NCCN1)O2 (configuration not stated) | 21.1 µM (active) |
| CCCOCC(=Nc1ccc(Cl)cc1C(F)(F)F)n1ccnc1 | 54.4 µM (active) |
| Cc1cc(C(C)(C)c2cc(C)c(O)c(C)c2)cc(C)c1O | 41.8 µM (active) |
| CN(C)C(=S)S | 9.89 µM (active) and 3.83 µM (active) and 13.7 µM (active) |
| Oc1ccc(C2(c3ccc(O)cc3)c3ccccc3-c3ccccc32)cc1 | 68.6 µM (active) |
| CC(C)(C)C(O)/C(=C\c1ccc(Cl)cc1Cl)n1cncn1 (configuration not stated) | 65.9 µM (active) |
| CCc1nn(C)c(C(=O)NCc2ccc(C(C)(C)C)cc2)c1Cl | 30.6 µM (active) |
